Experimental findings from PubChem BioAssay AID2685 (National Center for Advancing Translational Sciences (NCATS), 2010) are described below.

Each structure is given as a SMILES string. The campaign covered roughly 320,000 compounds. About 2,100 (0.66%) were called active. About 53% were inconclusive and are not listed. The sample holds actives, similar compounds and a random draw of the others, so the mix is not that of the screen. Calls follow the shape of the dose curve; as a rule, active = well fitted inhibition curve with a large enough effect in the signal ratio, with a control signal flat (not every such curve was filed as active); inconclusive = small, poorly fitted or top-dose-only effect, or effect the other way, or a change in a side signal; inactive = flat fitted curve, though single readings scatter; the % refers to the signal ratio.
Potency is read from the fitted curve at half-maximal effect.

The nature of the experiment: qHTS Assay for Lipid Storage Modulators in Drosophila S3 Cells.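 As to cell number change: cells counted by Cell Tracker Red CMTPX staining in the red channel.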 As to lipid storage change, negative = inhibition: % is scaled to controls: 0 for no effect and ±100 for the full control effect. The note with it: BODIPY lipid droplet fluorescence, 18-24 h, cells fed with added oleic acid; cell number change: measured here: cell count max response; series mostly up to 46.1 µM; lipid storage change, negative = inhibition: at the top concentration. The gist of the method: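 Drosophila S3 cells loaded with oleic acid (400 uM, as added) and compounds at several concentrations; lipid droplets imaged by 488-nm laser-scanning cytometry, 500–530 nm intensity and object ratio to cell channel. Percent activity normalized to 20 uM Triacsin C.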
Consider `Cc1ccc(C(=O)NNC(=O)c2ccc(S(=O)(=O)N3CCOCC3)cc2)cc1`, for which the “lipid storage change, negative = inhibition” value is -19.9% (inactive) and the cell number change is 13.5%.
As to `CC1CN(C(=O)COC(=O)c2ccc(NC(=O)CC#N)cc2)CC(C)O1` (stereo not given), the “lipid storage change, negative = inhibition” value was 1.66% (inactive) and the cell number change was -23.4%.
For `CCN1CCN(C(=O)c2cc(COc3ccc4ncccc4c3)on2)CC1`, the “lipid storage change, negative = inhibition” value was -15.1% (inactive) and the cell number change turned out to be -6.54%.
With `O=Cc1ccc(N2N=C(c3ccccc3)CC2c2ccccc2)cc1` (stereo not given), the “lipid storage change, negative = inhibition” value is 2.28% (inactive) and the cell number change is -15.5%.
Take `Cc1ccc(S(=O)(=O)N2CCOC2CNC(=O)C(=O)NCCc2c[nH]c3ccccc23)cc1` (stereo not given): the cell number change worked out at 24.7% and the lipid storage change, negative = inhibition is 6.05% [at 9.22 µM] (inactive).
In the same order, the values of `CC1(C)CC2CC(C)(CN2C(=O)COC(=O)c2ccc(Cl)c(N)c2)C1` (stereo not given) are 7.11% and -0.783% (inactive).
On to `CCn1cc(C(=O)OC)c(=O)c2ccc(C)nc21`, for which the “lipid storage change, negative = inhibition” value is -1.46% (inactive) and the cell number change is 4.24%.
As to `CN1/C(=C/C=C(/C#N)C(N)=O)C(C)(C)c2ccccc21`, the “lipid storage change, negative = inhibition” value is -1.55% (inactive) and the cell number change was 13.2%.
For the molecule `Cc1cc(-c2nn(C)c(=O)c3ccccc23)ccc1CNC(=O)NC1CCCCC1`, the “lipid storage change, negative = inhibition” value is 11.4% (inactive) and the cell number change is 19.3%.
As to `CCc1ccc(C(=O)C(C)OC(=O)Cc2n[nH]c(=O)c3ccccc23)cc1` (stereo not given), the Potency is 13 µM (active) and the cell number change was -26.4%.
Take `CCN(CC)C(=O)c1sc2nc(-c3cccs3)cc(-c3ccc(Cl)cc3)c2c1N`: the Potency is 20.6 µM (active) and the cell number change is 23.2%.
Take `Cc1ccccc1COC(=O)c1nn(-c2ccccc2)nc1N`: the “lipid storage change, negative = inhibition” value was -1.71% (inactive) and the cell number change came out at 3.63%.
Consider `N=c1c(C(=O)NCCc2ccccc2)cc2c(=O)n3ccccc3nc2n1Cc1ccco1`, for which the Potency was 0.82 µM (active) and the cell number change was -1.35%.
As for `CCOc1ncccc1C(=O)OCC(=O)Nc1cc(S(=O)(=O)N(CC)CC)ccc1C`, the call was inactive and the cell number change turned out to be -5.2%.
For `C[C@H](NC(=O)c1nc[nH]c1C(=O)N[C@@H](Cc1ccccc1)C(=O)OCc1ccccc1)c1ccccc1`, the “lipid storage change, negative = inhibition” value is -6.18% (inactive).
Consider `Nc1c(O)ccc2c1C(=O)c1ccccc1C2=O`, for which the “lipid storage change, negative = inhibition” value was -9.3% (inactive) and the cell number change was -17.1%.
As to `Cc1ccccc1Nc1nnc(SCC(=O)Nc2ccccc2[N+](=O)[O-])s1`, the “lipid storage change, negative = inhibition” value was -4.62% (inactive) and the cell number change was found to be -4.61%.
The matching figures for `O=C(NC(=O)c1c(Cl)cccc1Cl)Nc1ccc(Oc2cccnc2)nc1`: 8.04% (inactive) and 1.56%.
Regarding `COC(=O)c1ccc(NC(=S)NCc2ccco2)cc1`, the cell number change is -29.4% and the lipid storage change, negative = inhibition is -4.68% [at 9.22 µM] (inactive).
Consider `COc1ccc(OC[C@@H](O)CNC(=O)c2cccc3c2C(=O)c2ccc(Cl)cc2S3(=O)=O)cc1`, for which the “lipid storage change, negative = inhibition” value is 6.63% (inactive) and the cell number change is 6.27%.
The matching figures for `CCn1cc([N+](=O)[O-])c(C(=O)Nc2nc(-c3ccc(C)c(C)c3)c(C)s2)n1`: 1.14% (inactive) and -14.3%.
Consider `O=C(OCCOCCN=C1NS(=O)(=O)c2ccccc21)c1ccc(F)cc1`, for which the Potency was 1.64 µM (active) and the cell number change was 13.2%.
For the molecule `O=[N+]([O-])c1cc(S(=O)(=O)N2CCCCCC2)ccc1Cl`, the “lipid storage change, negative = inhibition” value was -17.4% (inactive) and the cell number change was -8.42%.
As to `Cc1cccc(N2CCN(S(=O)(=O)c3c(C)noc3/C=C/N(C)C)CC2)c1C`, the “lipid storage change, negative = inhibition” value is -15.8% (inactive) and the cell number change was 12.9%.
Turning to `COc1ccc(/C=N/NC(=O)c2cccnc2)cc1CN1CCN(c2ccc(F)cc2)CC1`, the “lipid storage change, negative = inhibition” value was -2.21% (inactive) and the cell number change was determined as 3.44%.
For `O=C(CSc1nc2ccccc2s1)Nc1ccc(Cl)c(C(=O)O)c1`, the “lipid storage change, negative = inhibition” value is 2.06% (inactive) and the cell number change was 18.4%.
As for `COc1ccc(C(CC(=O)O)NS(=O)(=O)c2ccc(C)cc2)cc1OC` (stereo not given), the “lipid storage change, negative = inhibition” value was -9.46% (inactive) and the cell number change came to -5.13%.
Turning to `COc1ccc(/C=C(\C#N)C(=O)c2c(C)[nH]c3ccccc23)cc1OC`, the “lipid storage change, negative = inhibition” value is 24.1% (inactive).
As for `COc1ccc(OC)c(NC(=O)CC2SC(=Nc3ccc(F)cc3)N(CCC3=CCCCC3)C2=O)c1` (stereo not given), the “lipid storage change, negative = inhibition” value is -15.3% (inactive) and the cell number change was found to be 1.52%.
Take `COc1cccc(NC(=O)c2ccn(C)n2)c1`: the “lipid storage change, negative = inhibition” value was -6.25% (inactive) and the cell number change was -7.57%.
In the same order, the values of `Cc1ccc(Cl)cc1NC(=S)N(CCN(C)C)C(C)c1ccccn1` (stereo not given) are 6.34% (inactive) and 25.6%.
The matching figures for `C=CCNC(=O)c1ccccc1NC(=O)c1ccc(Cl)c(S(=O)(=O)Nc2ccccc2)c1`: -5.77% (inactive) and -6.78%.
Turning to `CC(C)(CO)NC12CC3CC(CC(C3)C1)C2`, the Potency was 0.058 µM (active) and the cell number change is -20.6%.
On to `CCc1ccc(N2CC(C(=O)Nc3nccs3)CC2=O)cc1` (stereo not given), for which the “lipid storage change, negative = inhibition” value was 12.6% (inactive) and the cell number change is -0.507%.
Turning to `COc1ccc(/C=N/NC(=O)C(O)(c2ccccc2)c2ccccc2)cc1OC`, the “lipid storage change, negative = inhibition” value was 22.7% (inactive) and the cell number change amounted to 3.71%.
Consider `COc1ccc(NC(=O)c2ccc(NCCCN3CCOCC3)c([N+](=O)[O-])c2)cc1`, for which the “lipid storage change, negative = inhibition” value was 9.93% (inactive) and the cell number change was 0.55%.
For the molecule `COc1ccc2[nH]c(=O)c(CNc3ccc(C)cc3C)cc2c1`, the “lipid storage change, negative = inhibition” value was 7.28% (inactive) and the cell number change was -6.94%.
`CCOC(=O)C1CCN(C(c2cccc(F)c2)c2sc3nc(C)nn3c2O)CC1` (stereo not given): the molecule was called inactive and the cell number change amounted to 9.03%.
Consider `O=c1[nH]cnc2sc3c(c12)CCC3`, for which the “lipid storage change, negative = inhibition” value is -3.12% (inactive) and the cell number change stood at 25.4%.
For the molecule `CCCNC(=O)C(Cc1ccccc1)NS(=O)(=O)c1ccc2c(c1)CCC(=O)N2` (stereo not given), the “lipid storage change, negative = inhibition” value is 8.28% (inactive).
With `O=C(OCCCc1cc2ccccc2c(=O)o1)c1ccc2c(c1)OCO2`, the “lipid storage change, negative = inhibition” value was 0.96% (inactive) and the cell number change is -12%.
As for `CNC(=O)c1[nH]nc2c1CCc1ccccc1-2`, the call was inactive and the cell number change is 13.3%.
`Cc1nn(-c2ccccc2)c(Cl)c1C(=O)N1CCN(c2ncnc3c2cnn3-c2ccccc2)CC1`: the Potency was 7.31 µM (active) and the cell number change is -25.9%.
Regarding `CCSc1nnc(NC(=O)CSc2nnc(-c3c[nH]c4ccccc34)n2C)s1`, the Potency was 2.06 µM (active) and the cell number change is -1.84%.
Consider `O=C(NCCCn1ccnc1)C(=O)NCC1OCCN1S(=O)(=O)c1ccc(Br)cc1` (stereo not given), for which the “lipid storage change, negative = inhibition” value is 5.76% (inactive) and the cell number change was -6.41%.
Turning to `COc1ccc(NC(=O)C(c2ccc(OC)cc2)N(C)C(=O)Cc2cccs2)cc1` (stereo not given), the “lipid storage change, negative = inhibition” value is 19.6% (inactive) and the cell number change was 9.03%.
Turning to `Cn1cc(CNC(=O)c2ccc(OC3CCN(Cc4ccccn4)CC3)cc2)cn1`, the result was inactive.
